This is an account of results in publication PMC13541613, “GHT-SELEX demonstrates unexpectedly high intrinsic sequence specificity and complex DNA binding of many human transcription factors”.

Assay in all cases: HT-SELEX; 20 mM HEPES pH 7, 140 mM KCl, 5 mM NaCl, 1 mM K2HPO4, 2 mM MgSO4, 100 uM EGTA, ZnSO4, 0.1% Tween20; room temperature, 1 h; high values mean tight binding
Conditions in all cases: protein: ivt; tags: eGFP (N-terminal); dsDNA, one strand shown

The target in one assay is ZNF721 full-length (Homo sapiens, UniProt Q8TF20-2 1-923). The method, boiled down: (§1)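 Full-length or DNA-binding-domain forms of a tagged transcription factor were produced in HEK293 lysate or cell-free extract and immobilised on beads. Incubation with a randomized 40-base DNA library ran for 1 h at room temperature in HEPES/KCl low-stringency buffer with Tween20, after which bound DNA was washed, heat-eluted, PCR-amplified over successive cycles and Illumina-sequenced. Binding strength is given as the relative k-mer count in selected reads, higher for tighter binding.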
Sequence of ZNF721 full-length (Q8TF20 other isoform, or with tags, fused parts or gaps): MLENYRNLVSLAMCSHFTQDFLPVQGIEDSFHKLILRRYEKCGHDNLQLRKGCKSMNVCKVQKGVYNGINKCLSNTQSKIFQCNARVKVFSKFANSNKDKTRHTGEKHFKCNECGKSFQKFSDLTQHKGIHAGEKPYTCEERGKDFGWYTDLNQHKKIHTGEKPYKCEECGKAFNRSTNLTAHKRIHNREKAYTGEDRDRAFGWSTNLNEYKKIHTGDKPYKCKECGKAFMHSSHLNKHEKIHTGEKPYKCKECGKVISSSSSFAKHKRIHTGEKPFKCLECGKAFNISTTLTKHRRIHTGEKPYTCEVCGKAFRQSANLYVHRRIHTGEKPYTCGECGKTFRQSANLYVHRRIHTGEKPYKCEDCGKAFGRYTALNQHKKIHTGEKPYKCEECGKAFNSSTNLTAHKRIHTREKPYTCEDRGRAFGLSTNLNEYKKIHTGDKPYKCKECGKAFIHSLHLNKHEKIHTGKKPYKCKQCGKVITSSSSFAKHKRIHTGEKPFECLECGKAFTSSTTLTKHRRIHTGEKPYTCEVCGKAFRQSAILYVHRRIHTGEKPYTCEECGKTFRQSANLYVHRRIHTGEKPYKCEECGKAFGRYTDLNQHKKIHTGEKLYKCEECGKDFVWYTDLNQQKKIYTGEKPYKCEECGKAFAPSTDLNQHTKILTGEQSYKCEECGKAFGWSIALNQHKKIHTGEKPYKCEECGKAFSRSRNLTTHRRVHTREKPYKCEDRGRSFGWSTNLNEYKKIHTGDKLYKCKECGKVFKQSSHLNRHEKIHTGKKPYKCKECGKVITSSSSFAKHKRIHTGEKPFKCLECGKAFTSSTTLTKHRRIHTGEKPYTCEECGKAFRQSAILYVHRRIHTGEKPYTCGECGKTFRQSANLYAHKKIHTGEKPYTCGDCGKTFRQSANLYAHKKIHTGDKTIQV

The next assay deals with ZNF721 DBD1 (Homo sapiens, UniProt Q8TF20-2 29-461). A digest of the protocol: as §1
Sequence of ZNF721 DBD1 (Q8TF20 17-449): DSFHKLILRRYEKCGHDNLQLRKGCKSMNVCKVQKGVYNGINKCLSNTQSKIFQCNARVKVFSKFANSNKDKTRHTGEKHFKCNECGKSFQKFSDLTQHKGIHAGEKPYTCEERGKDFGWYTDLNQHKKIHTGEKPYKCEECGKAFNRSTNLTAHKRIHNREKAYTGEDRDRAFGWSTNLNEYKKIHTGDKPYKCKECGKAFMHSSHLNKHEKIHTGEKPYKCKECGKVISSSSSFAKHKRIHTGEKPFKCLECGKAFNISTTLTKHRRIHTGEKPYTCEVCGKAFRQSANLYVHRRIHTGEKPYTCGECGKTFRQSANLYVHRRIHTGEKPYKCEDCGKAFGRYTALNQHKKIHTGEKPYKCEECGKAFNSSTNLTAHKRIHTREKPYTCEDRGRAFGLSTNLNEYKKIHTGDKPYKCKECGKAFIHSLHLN
Another assay has as its target ZNF721 DBD2 (Homo sapiens, UniProt Q8TF20-2 395-923). A digest of the protocol: as §1

Sequence of ZNF721 DBD2 (Q8TF20 383-911): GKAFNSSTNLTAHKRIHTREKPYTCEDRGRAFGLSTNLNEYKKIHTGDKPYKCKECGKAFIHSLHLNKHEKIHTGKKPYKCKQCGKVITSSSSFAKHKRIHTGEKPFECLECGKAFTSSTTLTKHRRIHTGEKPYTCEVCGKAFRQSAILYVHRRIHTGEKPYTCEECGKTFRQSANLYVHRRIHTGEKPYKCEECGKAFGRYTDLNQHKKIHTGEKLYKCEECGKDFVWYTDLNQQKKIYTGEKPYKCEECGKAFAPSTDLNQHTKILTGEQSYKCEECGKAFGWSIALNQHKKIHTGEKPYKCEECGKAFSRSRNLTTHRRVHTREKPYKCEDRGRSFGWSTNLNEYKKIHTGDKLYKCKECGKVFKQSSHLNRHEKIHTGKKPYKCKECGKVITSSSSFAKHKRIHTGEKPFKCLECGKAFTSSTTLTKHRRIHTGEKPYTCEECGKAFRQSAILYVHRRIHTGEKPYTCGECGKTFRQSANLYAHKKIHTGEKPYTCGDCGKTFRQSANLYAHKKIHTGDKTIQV

Consider AAAGCAGCAT, for which the values for the binding signal in the assay with ZNF721 full-length, with ZNF721 DBD1 and with ZNF721 DBD2 were 0.31 relative 10-mer count, 0.00202 relative 10-mer count and 0.366 relative 10-mer count, respectively.

Consider CCCCCAACCA, for which the binding signal in the assay with ZNF721 full-length worked out at 0.118 relative 10-mer count; with ZNF721 DBD1 it was 0.00477 relative 10-mer count; with ZNF721 DBD2, 0.00503 relative 10-mer count.

For the sequence CACCCTACCC, the binding signal in the assay with ZNF721 full-length is 0.107 relative 10-mer count; with ZNF721 DBD1, 0.00408 relative 10-mer count; with ZNF721 DBD2, 0.00491 relative 10-mer count.

On to CCAAAAAAAA, for which the binding signal turned out to be 0.211 relative 10-mer count in the assay with ZNF721 full-length, 0.0171 relative 10-mer count with ZNF721 DBD1 and 0.0966 relative 10-mer count with ZNF721 DBD2.

CGCACCACCC: the figures for the binding signal in the assay with ZNF721 full-length, in the assay with ZNF721 DBD1 and with ZNF721 DBD2 were 0.108 relative 10-mer count, 0.00381 relative 10-mer count and 0.00695 relative 10-mer count, respectively.

Take CCCACCAACC: the binding signal with ZNF721 full-length turned out to be 0.171 relative 10-mer count; with ZNF721 DBD1, 0.00794 relative 10-mer count; in the assay with ZNF721 DBD2 it was 0.00563 relative 10-mer count.

Regarding GCCCACCCCA, the binding signal came out at 0.142 relative 10-mer count in the assay with ZNF721 full-length, 0.00505 relative 10-mer count in the assay with ZNF721 DBD1 and 0.00971 relative 10-mer count with ZNF721 DBD2.

In the case of CCTCCACCCA, the results for the binding signal with ZNF721 full-length, in the assay with ZNF721 DBD1 and with ZNF721 DBD2 were 0.111 relative 10-mer count, 0.00505 relative 10-mer count and 0.00527 relative 10-mer count, respectively.

With CTCCCCCGCC, the values for the binding signal with ZNF721 full-length, with ZNF721 DBD1 and in the assay with ZNF721 DBD2 were 0.118 relative 10-mer count, 0.0056 relative 10-mer count and 0.00216 relative 10-mer count, respectively.

In the case of CCTCCCCCTC, the binding signal with ZNF721 full-length was 0.15 relative 10-mer count; with ZNF721 DBD1, 0.00807 relative 10-mer count; in the assay with ZNF721 DBD2 it was 0.00467 relative 10-mer count.

For CCCACCCCCG, the binding signal with ZNF721 full-length amounted to 0.214 relative 10-mer count; with ZNF721 DBD1, 0.00771 relative 10-mer count; in the assay with ZNF721 DBD2, 0.00264 relative 10-mer count.

For CCCACCACCC, the results for the binding signal in the assay with ZNF721 full-length, with ZNF721 DBD1 and with ZNF721 DBD2 were 0.562 relative 10-mer count, 0.0272 relative 10-mer count and 0.00635 relative 10-mer count, respectively.

Consider ACCCCAACCC, for which the binding signal was 0.128 relative 10-mer count in the assay with ZNF721 full-length, 0.00463 relative 10-mer count with ZNF721 DBD1 and 0.00348 relative 10-mer count with ZNF721 DBD2.

Take AGGGGAGGGG: the binding signal with ZNF721 full-length came to 0.13 relative 10-mer count; in the assay with ZNF721 DBD1, 0.00665 relative 10-mer count; with ZNF721 DBD2, 0.00479 relative 10-mer count.

For the sequence CCCTCCTCCC, the binding signal came to 0.179 relative 10-mer count with ZNF721 full-length, 0.00927 relative 10-mer count with ZNF721 DBD1 and 0.00479 relative 10-mer count in the assay with ZNF721 DBD2.

As for CACCACCCAC, the binding signal with ZNF721 full-length came to 0.206 relative 10-mer count; in the assay with ZNF721 DBD1, 0.0105 relative 10-mer count; with ZNF721 DBD2 it was 0.0119 relative 10-mer count.

For CACCGTCCCC, the binding signal came to 0.111 relative 10-mer count in the assay with ZNF721 full-length, 0.0039 relative 10-mer count with ZNF721 DBD1 and 0.00252 relative 10-mer count with ZNF721 DBD2.

As for AAAAAAGCTA, the binding signal with ZNF721 full-length amounted to 0.489 relative 10-mer count; with ZNF721 DBD1 it was 0.222 relative 10-mer count; in the assay with ZNF721 DBD2, 0.00276 relative 10-mer count.

For the sequence CGAAAAAAAG, the binding signal in the assay with ZNF721 full-length is 0.159 relative 10-mer count; in the assay with ZNF721 DBD1, 0.0289 relative 10-mer count; with ZNF721 DBD2, 0.0578 relative 10-mer count.

For the sequence CACCATCCCC, the binding signal with ZNF721 full-length is 0.118 relative 10-mer count; with ZNF721 DBD1, 0.00468 relative 10-mer count; with ZNF721 DBD2, 0.003 relative 10-mer count.

CCGCCGCCCC: the binding signal with ZNF721 full-length stood at 0.169 relative 10-mer count; with ZNF721 DBD1 it was 0.00546 relative 10-mer count; with ZNF721 DBD2, 0.00168 relative 10-mer count.

In the case of AGAAAAAACA, the binding signal in the assay with ZNF721 full-length came to 0.12 relative 10-mer count; with ZNF721 DBD1, 0.00211 relative 10-mer count; with ZNF721 DBD2 it was 0.0902 relative 10-mer count.

As to CCCACACCCC, the binding signal was determined as 0.278 relative 10-mer count in the assay with ZNF721 full-length, 0.00977 relative 10-mer count with ZNF721 DBD1 and 0.00407 relative 10-mer count with ZNF721 DBD2.

For GGGTGGGGGA, the binding signal with ZNF721 full-length stood at 0.208 relative 10-mer count; with ZNF721 DBD1, 0.00885 relative 10-mer count; with ZNF721 DBD2 it was 0.00443 relative 10-mer count.

For the sequence GCTTCTTTCC, the binding signal in the assay with ZNF721 full-length came to 0.103 relative 10-mer count; with ZNF721 DBD1, 0.0866 relative 10-mer count; in the assay with ZNF721 DBD2 it was 0.00156 relative 10-mer count.

As for ACAAAAAAGC, the binding signal with ZNF721 full-length was determined as 0.187 relative 10-mer count; in the assay with ZNF721 DBD1 it was 0.0198 relative 10-mer count; in the assay with ZNF721 DBD2 it was 0.0647 relative 10-mer count.

Turning to AAAAAAGAGT, the binding signal is 0.101 relative 10-mer count with ZNF721 full-length, 0.00665 relative 10-mer count in the assay with ZNF721 DBD1 and 0.0674 relative 10-mer count with ZNF721 DBD2.

As to CCGCCCACCC, the results for the binding signal with ZNF721 full-length, in the assay with ZNF721 DBD1 and with ZNF721 DBD2 were 0.268 relative 10-mer count, 0.0089 relative 10-mer count and 0.0018 relative 10-mer count, respectively.

Turning to CCCCCACACC, the binding signal came to 0.231 relative 10-mer count with ZNF721 full-length, 0.00821 relative 10-mer count in the assay with ZNF721 DBD1 and 0.00779 relative 10-mer count with ZNF721 DBD2.

In the case of AAAAAAAAGC, the binding signal was determined as 0.653 relative 10-mer count with ZNF721 full-length, 0.113 relative 10-mer count with ZNF721 DBD1 and 0.125 relative 10-mer count with ZNF721 DBD2.

In the case of GAAAAGCAGC, the binding signal with ZNF721 full-length worked out at 0.106 relative 10-mer count; in the assay with ZNF721 DBD1, 0.00147 relative 10-mer count; with ZNF721 DBD2 it was 0.125 relative 10-mer count.

TAAAAAAGCA: the binding signal with ZNF721 full-length came to 0.179 relative 10-mer count; with ZNF721 DBD1, 0.00816 relative 10-mer count; in the assay with ZNF721 DBD2, 0.114 relative 10-mer count.

In the case of ACCCCCCACC, the binding signal in the assay with ZNF721 full-length was 0.257 relative 10-mer count; with ZNF721 DBD1, 0.0107 relative 10-mer count; in the assay with ZNF721 DBD2, 0.00491 relative 10-mer count.
